Test [1] relates to XIP peptide (Xip251-270) binding. Briefly: XIP fragment 251-270 binding compounds – biochemical, small-molecule microarray, fluorescence 635/667 nm, 0.1 µg/mL protein, primary screen (AID 1182). Particulars: fluorescent protein binding, 635 nm, higher = more signal, called active from +8 up or from −8 down.
In a further test the test system is XIP peptide (Xip251-270). Briefly: compounds binding XIP fragment 251-270 – biochemical, small-molecule microarray, fluorescence 635/667 nm, 0.5 µg/mL protein, primary screen (AID 1183). Particulars: fluorescence 635 nm, higher = more signal.
Test [2] in a line: blood-stage malaria parasite viability loss – strain 3D7, DAPI fluorescence, 100 nL, primary screen (AID 1184).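 Further: parasites grown inside human red blood cells in medium with human serum.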 Particulars: P. falciparum 3D7 growth, 3 d, higher = more signal.
In test [3] the target is Homeobox protein Hox-A13 (Mus musculus) (UniProt Q62424). Briefly: disruptors of Hoxa13 oligonucleotide interaction – biochemical, fluorescence polarization, labeled oligonucleotide, primary screen (AID 1185). The following applies: Hoxa13:DNA binding, 15 min, higher = more signal, called active from +8 up or from −8 down.
The nature of test [4]: blockers of DNA damage checkpoint Chk1 activation – imaging, HeLa, hydroxyurea, phospho-Chk1 antibody, percent positive cells, primary screen (AID 1186). The following applies: hydroxyurea-induced phospho-Chk1 immunofluorescence imaging, higher = more signal.
A short description of test [5]: blockers of DNA damage checkpoint Chk1 activation – imaging, HeLa, hydroxyurea, phospho-Chk1 nuclear intensity, primary screen (AID 1187). The following applies: hydroxyurea-induced phospho-Chk1 immunofluorescence imaging, higher = more signal.

Drawing on PubChem BioAssay, this text covers composite z-score and z-score for 14 molecules.

The source made the active and inactive calls. Unless noted, how the calls were made is not given here.

Sequence of Homeobox protein Hox-A13 (Mus musculus) (Q62424 whole entry, looked up): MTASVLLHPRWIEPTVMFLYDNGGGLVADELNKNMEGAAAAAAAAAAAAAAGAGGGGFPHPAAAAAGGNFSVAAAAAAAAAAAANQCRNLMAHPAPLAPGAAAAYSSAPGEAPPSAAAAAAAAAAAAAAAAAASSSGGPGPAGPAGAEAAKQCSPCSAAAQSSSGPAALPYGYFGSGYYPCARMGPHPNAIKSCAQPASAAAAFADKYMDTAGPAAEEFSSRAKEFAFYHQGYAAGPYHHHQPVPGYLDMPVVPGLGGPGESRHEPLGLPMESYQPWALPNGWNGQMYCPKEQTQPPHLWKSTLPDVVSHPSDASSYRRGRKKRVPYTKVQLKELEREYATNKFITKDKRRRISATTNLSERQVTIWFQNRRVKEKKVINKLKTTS

For the molecule `C=CCOC(=O)[C@@H]1[C@H]2C(=O)O[C@H](c3ccccc3)[C@H](c3ccccc3)N2[C@H](c2ccc(OCCOC(=O)[C@H]3C[C@H]4C(=O)N[C@@H](CCCCNC(C)=O)C(=O)N4[C@H]3c3cccc(OCCO)c3)cc2)[C@@]12C(=O)Nc1ccc(I)cc12`, the composite z-score in test [1] was 1.09 (inactive); in the test with XIP peptide (Xip251-270) it was 0.822. Besides, the z-score was -1.64 in test [2], 1 (inactive) in test [3], -0.398 (inactive) in test [4] and -0.929 (inactive) in test [5].
With `CCOc1cc(C(O)C2C=CC3C(=O)N(C4CCCCC4)C(=O)C3N2Nc2ccc(OC)cc2)ccc1O` (centres undefined), the figures for the composite z-score (in test [1]; with XIP peptide (Xip251-270)) were 0.0699 (inactive) and 0.486, respectively. Moreover, the z-score in test [2] was -0.165; in test [3], -3.99 (inactive); in test [4] it was -0.509 (inactive); in test [5], -0.813 (inactive).
Take `COCCOC(=O)N1C(=O)[C@@]2(c3cc(C#CC4(O)CCCCCC4)ccc31)[C@H](c1ccccc1OCCO)N1[C@H](c3ccccc3)[C@H](c3ccccc3)OC(=O)[C@H]1[C@@H]2C(N)=O`: the composite z-score in test [1] was 0.151 (inactive); in the test with XIP peptide (Xip251-270), 0.774. Also, the z-score in test [2] is -2.07; in test [3], -2.04 (inactive); in test [4] it was 0.141 (inactive); in test [5], -0.377 (inactive).
Turning to `O=C1c2ccccc2[C@@]2(Cc3ccccc3N(C3CC3)C2=O)[C@H](c2ccc(CO)cc2)N1C1CCCCC1`, the composite z-score in test [1] is -0.241 (inactive); in the test with XIP peptide (Xip251-270) it was -0.76. Moreover, the z-score in test [2] was -0.323; in test [3] it was -2.14 (inactive); in test [4], 0.353 (inactive); in test [5], 0.349 (inactive).
For `C[C@]1(C(=O)NC2CC2)c2ccccc2C(=O)N(Cc2ccc(OC(F)(F)F)cc2)[C@H]1c1ccc(CO)cc1`, the composite z-score in test [1] is 0.282 (inactive); in the test with XIP peptide (Xip251-270) it was -0.923. Besides, the z-score in test [2] was 0.516; in test [3] it was -3.59 (inactive); in test [4] it was -0.0307 (inactive); in test [5], -0.521 (inactive).
In the case of `CC(C)CN1C(=O)[C@@]2(Cc3ccccc31)c1ccccc1C(=O)N(Cc1ccccc1C(F)(F)F)[C@H]2c1ccc(CO)cc1`, the composite z-score is -0.334 (inactive) in test [1] and -0.0449 in the test with XIP peptide (Xip251-270). Also, the z-score in test [2] was -0.141; in test [3], 0.0026 (inactive); in test [4], -0.417 (inactive); in test [5] it was -0.408 (inactive).
Take `C=CC[C@@]12N=C(c3ccc(OCCCO)cc3)O[C@@H]1c1ccccc1N(CCS(=O)(=O)c1ccccc1)C2=O`: the results for the composite z-score (in test [1]; in the test with XIP peptide (Xip251-270)) were 2.13 (inactive) and 0.767, respectively. The z-score in test [2] was -2.01; in test [3], -2.38 (inactive); in test [4] it was -0.641 (inactive); in test [5], -0.295 (inactive).
Turning to `COCCOC(=O)N1C(=O)[C@@]2(c3cc(C#CC4(O)CCCCCC4)ccc31)[C@H](C(N)=O)[C@H]1C(=O)O[C@H](c3ccccc3)[C@H](c3ccccc3)N1[C@@H]2c1ccccc1OCCO`, the values for the composite z-score (in test [1]; in the test on XIP peptide (Xip251-270)) were -0.0203 (inactive) and 0.792, respectively. For the same molecule, the z-score was -2.19 in test [2], -1.56 (inactive) in test [3], 0.276 (inactive) in test [4] and 0.217 (inactive) in test [5].
For the molecule `C[C@@H](OCc1ccccc1)C1NC(=O)[C@@]23C(=O)N[C@@H](Cc4ccccc4)C2[C@H](C)[C@@]2(C)O[C@H]2C3/C=C/C/C=C\CNC(=O)CNC1=O` (some centres undefined), the composite z-score in test [1] was -0.153 (inactive); in the test on XIP peptide (Xip251-270) it was -0.796. Besides, the z-score in test [2] was -0.748; in test [3], -7.11 (inactive); in test [4] it was 0.631 (inactive); in test [5] it was 0.734 (inactive).
On to `CC(C)(C)OC(=O)CC[C@]1(C(=O)NCCN2CCOCC2)N=C(c2ccc(OCCCO)cc2)O[C@H]1c1ccccc1N=[N+]=[N-]`, for which the composite z-score in test [1] is 0.716 (inactive); with XIP peptide (Xip251-270) it was 0.864. In addition, the z-score is -1.73 in test [2], -4.1 (inactive) in test [3], 0.0695 (inactive) in test [4] and 0.234 (inactive) in test [5].
As to `C=CCC(OC(C)=O)[C@@H]1[C@@H](N(Cc2cc3ccccc3o2)C(=O)Cc2ccc(F)cc2)c2cc(OCCCO)ccc2N1C(=O)c1ccc2ccccc2n1` (some centres undefined), the composite z-score is -0.173 (inactive) in test [1] and -0.442 in the test on XIP peptide (Xip251-270). Further, the z-score is 0.774 in test [2], -1.55 (inactive) in test [3], 0.702 (inactive) in test [4] and 0.636 (inactive) in test [5].
Regarding `CCCC=C(CCC)[C@@H](NP(=O)(c1ccccc1)c1ccccc1)c1ccc(C(F)(F)F)cc1`, the composite z-score in test [1] was -0.185 (inactive); with XIP peptide (Xip251-270) it was 0.258. Moreover, the z-score in test [2] is -0.591; in test [3], -1.19 (inactive); in test [4] it was 0.272 (inactive); in test [5], -0.0984 (inactive).
As to `COc1cc2c(cc1OC)CN(C(=O)[C@H]1[C@@H]3C(=O)O[C@@H](c4ccccc4)[C@@H](c4ccccc4)N3[C@@H](c3ccc(OCCO)cc3)[C@]13C(=O)Nc1ccc(C#CC4(O)CCCCCC4)cc13)CC2`, the values for the composite z-score (in test [1]; in the test with XIP peptide (Xip251-270)) were 0.63 (inactive) and 0.803, respectively. Moreover, the z-score in test [2] is -1.88; in test [3], 2.98 (inactive); in test [4], -0.647 (inactive); in test [5], -1.2 (inactive).
Turning to `CC=CC(O)C1C=CC2C(=O)N(C)C(=O)C2N1Nc1ccc([N+](=O)[O-])cc1[N+](=O)[O-]` (centres undefined), the composite z-score in test [1] is 0.32 (inactive); in the test with XIP peptide (Xip251-270), 0.266. The z-score in test [2] is 0.619; in test [3], -0.734 (inactive); in test [4], -0.0994 (inactive); in test [5], -0.104 (inactive).
